Laboratory results published in PubChem BioAssay AID1159580 (chemical genetic matrix, 2015).
The campaign covered roughly 5,500 compounds. About 2,000 (36%) were called active. Inconclusive results (about 18%) are left out. Rule as the data show it: active = normalized growth mostly below about 0.91 (no sharp cut-off); inconclusive = no clear call, values can overlap the other calls; inactive = mostly above about 0.92. This is one part of the list.

Assay: chemical genetic growth profiling, strain panel (AID 1159580);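 also: tested at 20 µM; growth read once vehicle control cultures reached saturation at 30 °C; 1 = growth at the plate median or of vehicle wells; lower values mean less growth of the strain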
Details: growth OD

Measured: normalized growth

CC1=C(/C=C/C(C)=C/C=C/C(C)=C/CO)C(C)(C)CCC1
inactive: S. cerevisiae deletion strains, locus YJR043C, strain POL32, active compounds read low 0.985 | S. cerevisiae deletion strains, locus YJR066W, strain TOR1, active compounds read low 0.94 | S. cerevisiae deletion strains, locus YKL009W, strain mrt4, active compounds read low 0.993 | S. cerevisiae deletion strains, locus YKL068W, active compounds read low 0.997 | S. cerevisiae deletion strains, locus YKL085W, strain MDH1 (second series), active compounds read low 0.972 | S. cerevisiae deletion strains, locus YKL085W, strain MDH1, active compounds read low 0.972 | S. cerevisiae deletion strains, locus YKL160W, strain elf1, active compounds read low 1.04 | S. cerevisiae deletion strains, locus YKL190W, strain CNB1, active compounds read low 0.991 | S. cerevisiae deletion strains, locus YKR001C, strain vps1, active compounds read low 0.984 | S. cerevisiae deletion strains, locus YKR026C, strain gcn3, active compounds read low 1.02 | S. cerevisiae deletion strains, locus YKR091W, strain srl3, active compounds read low 1.01 | S. cerevisiae deletion strains, locus YLL001W, strain dnm1, active compounds read low 0.975 | S. cerevisiae deletion strains, locus YLL026W, active compounds read low 1.03 | S. cerevisiae deletion strains, locus YLL041C, strain sdh2, active compounds read low 0.99 | S. cerevisiae deletion strains, locus YLR027C, strain aat2, active compounds read low 1.01 | S. cerevisiae deletion strains, locus YLR039C, strain RIC1, active compounds read low 1.01 | S. cerevisiae deletion strains, locus YLR058C, strain SHM2, active compounds read low 0.976 | S. cerevisiae deletion strains, locus YLR102C, strain apc9, active compounds read low 1 | S. cerevisiae deletion strains, locus YLR113W, strain HOG1, active compounds read low 1 | S. cerevisiae deletion strains, locus YLR221C, strain rsa3, active compounds read low 0.973 | S. cerevisiae deletion strains, locus YLR258W, strain gsy2, active compounds read low 1.03 | S. cerevisiae deletion strains, locus YLR262C, strain YPT6 (second series), active compounds read low 0.972 | S. cerevisiae deletion strains, locus YLR262C, strain YPT6, active compounds read low 0.934 | S. cerevisiae deletion strains, locus YLR268W, strain sec22, active compounds read low 1 | S. cerevisiae deletion strains, locus YLR320W, strain mms22, active compounds read low 0.972 | S. cerevisiae deletion strains, locus YLR330W, strain CHS5, active compounds read low 1 | S. cerevisiae deletion strains, locus YLR342W, strain FKS1 (second series), active compounds read low 1.1 | S. cerevisiae deletion strains, locus YLR342W, strain FKS1, active compounds read low 1.03 | S. cerevisiae deletion strains, locus YLR357W, strain rsc2, active compounds read low 1.01 | S. cerevisiae deletion strains, locus YLR370C, strain arc18, active compounds read low 1.01 | S. cerevisiae deletion strains, locus YLR371W, strain rom2, active compounds read low 1.02 | S. cerevisiae deletion strains, locus YLR384C, strain iki3, active compounds read low 1.01 | S. cerevisiae deletion strains, locus YLR418C, strain cdc73, active compounds read low 0.965 | S. cerevisiae deletion strains, locus YML016C, strain PPZ1, active compounds read low 0.998 | S. cerevisiae deletion strains, locus YML032C, strain rad52, active compounds read low 1.01 | S. cerevisiae deletion strains, locus YML120C, strain ndi1, active compounds read low 1 | S. cerevisiae deletion strains, locus YML124C, strain tub3, active compounds read low 0.996 | S. cerevisiae deletion strains, locus YMR058W, strain fet3, active compounds read low 0.998 | S. cerevisiae deletion strains, locus YMR078C, strain ctf18, active compounds read low 1 | S. cerevisiae deletion strains, locus YMR125W, strain sto1, active compounds read low 1.02 | S. cerevisiae deletion strains, locus YMR129W, active compounds read low 1.02 | S. cerevisiae deletion strains, locus YMR205C, strain PFK2, active compounds read low 0.96 | S. cerevisiae deletion strains, locus YMR223W, strain ubp8, active compounds read low 0.998 | S. cerevisiae deletion strains, locus YMR231W, strain pep5, active compounds read low 0.997 | S. cerevisiae deletion strains, locus YMR307W, strain GAS1, active compounds read low 0.982 | S. cerevisiae deletion strains, locus YNL067W, strain RPL9B, active compounds read low 0.962 | S. cerevisiae deletion strains, locus YNL071W, strain lat1, active compounds read low 1.03 | S. cerevisiae deletion strains, locus YNL183C, strain NPR1, active compounds read low 0.938 | S. cerevisiae deletion strains, locus YNL209W, strain ssb2, active compounds read low 1.02 | S. cerevisiae deletion strains, locus YNL233W, strain BNI4, active compounds read low 0.974 | S. cerevisiae deletion strains, locus YNL248C, strain rpa49, active compounds read low 1.09 | S. cerevisiae deletion strains, locus YNL250W, strain rad50, active compounds read low 0.982 | S. cerevisiae deletion strains, locus YNL271C, strain bni1, active compounds read low 1.01 | S. cerevisiae deletion strains, locus YNL298W, strain CLA4, active compounds read low 1.01 | S. cerevisiae deletion strains, locus YNL307C, strain MCK1, active compounds read low 1.01 | S. cerevisiae deletion strains, locus YNL322C, strain KRE1 (second series), active compounds read low 1.05 | S. cerevisiae deletion strains, locus YNR049C, strain mso1, active compounds read low 1.01 | S. cerevisiae deletion strains, locus YNR052C, strain pop2, active compounds read low 1.01 | S. cerevisiae deletion strains, locus YOL006C, strain TOP1, active compounds read low 0.929 | S. cerevisiae deletion strains, locus YOL012C, strain htz1 0.793 | S. cerevisiae deletion strains, locus YOL147C, strain pex11, active compounds read low 0.994 | S. cerevisiae deletion strains, locus YOR001W, strain rrp6, active compounds read low 0.983 | S. cerevisiae deletion strains, locus YOR061W, strain CKA2, active compounds read low 0.961 | S. cerevisiae deletion strains, locus YOR069W, strain VPS5, active compounds read low 1.01 | S. cerevisiae deletion strains, locus YOR070C, strain gyp1, active compounds read low 1 | S. cerevisiae deletion strains, locus YOR080W, strain dia2, active compounds read low 1.01 | S. cerevisiae deletion strains, locus YOR083W, strain WHI5, active compounds read low 0.988 | S. cerevisiae deletion strains, locus YOR106W, strain vam3, active compounds read low 1 | S. cerevisiae deletion strains, locus YOR136W, strain idh2, active compounds read low 0.992 | S. cerevisiae deletion strains, locus YOR144C, strain elg1, active compounds read low 1 | S. cerevisiae deletion strains, locus YOR184W, strain ser1, active compounds read low 1.01 | S. cerevisiae deletion strains, locus YOR231W, strain MKK1, active compounds read low 0.988 | S. cerevisiae deletion strains, locus YOR265W, strain rbl2, active compounds read low 1 | S. cerevisiae deletion strains, locus YOR270C, strain vph1, active compounds read low 0.848 | S. cerevisiae deletion strains, locus YOR290C, strain snf2, active compounds read low 1.05 | S. cerevisiae deletion strains, locus YOR316C, strain cot1, active compounds read low 1 | S. cerevisiae deletion strains, locus YPL051W, strain arl3, active compounds read low 1.04 | S. cerevisiae deletion strains, locus YPL055C, strain LGE1, active compounds read low 0.873 | S. cerevisiae deletion strains, locus YPL078C, strain atp4, active compounds read low 1.02 | S. cerevisiae deletion strains, locus YPL106C, strain sse1, active compounds read low 1.13 | S. cerevisiae deletion strains, locus YPL240C, strain hsp82, active compounds read low 1.01 | S. cerevisiae deletion strains, locus YPL256C, strain CLN2, active compounds read low 1.04 | S. cerevisiae deletion strains, locus YPR119W, strain clb2, active compounds read low 1 | S. cerevisiae deletion strains, locus YPR141C, strain kar3, active compounds read low 0.997 | S. cerevisiae deletion strains, locus YPR163C, strain tif3, active compounds read low 0.998 | S. cerevisiae deletion strains, locus YPR167C, strain met16, active compounds read low 1 | S. cerevisiae deletion strains, strain wtn01, active compounds read low 1.03 | S. cerevisiae strains, strain wild type, active compounds read low 0.979
